# Measured values published in ChEMBL document CHEMBL4513146, “CO-ADD screening of Karazin Kharkiv National University (Ukraine) compounds”.
# Measured potencies and affinities stand elsewhere.
# Columns and labels:
# Staphylococcus aureus = settings: Concentration 32 ug.mL-1;; ASSAY_TEST Inhibition of Bacterial Growth; detection method Absorption (OD600); MEDIA CAMHB; plate type 384well; NBS; CORNING #3640; time 18 hr
# Escherichia coli = settings: Concentration 32 ug.mL-1;; ASSAY_TEST Inhibition of Bacterial Growth; detection method Absorption (OD600); MEDIA CAMHB; plate type 384well; NBS; CORNING #3640; time 18 hr
Compound,Inhibition (Staphylococcus aureus),Inhibition (Escherichia coli)
COC(=O)c1ccc(NC(=O)Cn2nc3c(Oc4cccc(OC)c4)nccn3c2=O)cc1,10.83%,-2.01%
CC(C)c1nnc2c(SCC(=O)Nc3ccc(F)cc3F)nc3ccccc3n12,6.8%,1.07%
CCCNC(=O)Cn1nc2cc(C)nc(Nc3cc(C)cc(C)c3)n2c1=O,13.08%,0.71%
Cc1ccc(NC(=O)Cn2nc3c(N4CCOCC4)nc4ccccc4n3c2=O)cc1C,6.57%,-0.21%
COc1cccc(-n2ccn3c(SCC(=O)Nc4ccc(F)cc4F)nnc3c2=O)c1,12.12%,-6.2%
COc1ccc(CCn2c(=O)c3sccc3n3c(=O)n(Cc4ccc(F)cc4)nc23)cc1OC,2.92%,-0.5%
Cc1c(Cl)cccc1NC(=O)Cn1nc2c(SCc3ccccc3)nccn2c1=O,2.18%,-6.95%
Cc1ccc(NC(=O)CSc2nc3ccccc3n3c(C(C)C)nnc23)cc1Cl,-8.33%,-6.42%
CCCCn1c(=O)c2sccc2n2c(=O)n(CC(=O)c3ccc(OC)cc3)nc12,3.9%,0.74%
Cn1c(=O)c2sccc2n2c(=O)n(Cc3ccc(Cl)cc3)nc12,3.13%,-4.41%
Cc1ccc(S(=O)(=O)Nc2ccc3nnc(-c4ccccc4)n3n2)cc1C,8.79%,-2.69%
CCOc1ccc(-n2ccn3c(SCC(=O)Nc4ccc(Cl)cc4)nnc3c2=O)cc1,4.06%,-5.21%
Cc1cccc(CN(c2ccc(F)cc2)S(=O)(=O)c2ccc3nnc(C)n3c2)c1,5.07%,-8.57%
O=S(=O)(c1cccn2cnnc12)N(Cc1cccc(F)c1)c1cccc(Cl)c1,6.21%,-7.43%
COc1ccccc1N1CCN(C(=O)Cn2nc3ccc(-c4ccc(Cl)cc4)nn3c2=O)CC1,8.63%,0.78%
CCOc1ccccc1NC(=O)Cn1nc2c(N3CCN(c4ccccc4)CC3)nccn2c1=O,1.85%,-3.13%
O=c1n(Cc2cccc(C(F)(F)F)c2)nc2ccc(S(=O)(=O)N3CCCC3)cn12,14.07%,-1.1%
COc1ccccc1-n1ccn2c(SCc3cccc(F)c3)nnc2c1=O,11.17%,-7.27%
Cc1ccccc1CSc1nnc2c(=O)n(-c3ccc(Br)cc3)ccn12,1.11%,-8.83%
CCc1ccc(N(Cc2ccc(C)cc2)S(=O)(=O)c2cccn3c(CC)nnc23)cc1,5.86%,-4.79%
COc1ccc(CN(c2ccc(F)cc2)S(=O)(=O)c2cccn3c(C)nnc23)cc1,15.23%,-3.22%
CCOc1ccc(-n2ccn3c(SCC(=O)Nc4ccc5c(c4)OCCO5)nnc3c2=O)cc1,4.27%,-9.56%
CCCCOc1ccc(-c2cc3c4nnc(SCC(=O)Nc5c(C)cccc5C)n4ccn3n2)cc1,-7.16%,-10.46%
COc1ccc(NC(=O)Cn2nc3c(Oc4ccccc4)nccn3c2=O)cc1OC,1.69%,-7.24%
Cc1ccc(CN(c2ccccc2)S(=O)(=O)c2ccc3nncn3c2)cc1,12.66%,-4.44%
N#Cc1ccc(NC(=O)Cn2nc3c(SCc4ccc(Cl)cc4)nccn3c2=O)cc1,9.38%,-2.23%
Cc1ccccc1CSc1nnc2c(=O)n(-c3ccc(F)c(F)c3)ccn12,12.28%,-1.52%
CCCCn1c(=O)c2sccc2n2c(=O)n(CC(=O)N3CCCC(C(=O)OCC)C3)nc12 (stereo not given),0.89%,-5.26%

Compound,Inhibition (Staphylococcus aureus),Inhibition (Escherichia coli)
COc1ccc(NC(=O)Cn2nc3c(SCc4ccc(Cl)cc4)nccn3c2=O)cc1,4.07%,-0.18%
O=c1c2nnc(SCc3ccc(Cl)cc3)n2ccn1-c1ccc(F)c(F)c1,4.12%,3.28%
CC(C)c1ccc(NC(=O)CSc2nc3ccccc3n3cnnc23)cc1,8.55%,-4.05%
Cc1cc2nn(CC(=O)N3CCOCC3)c(=O)n2c(Nc2ccc(C)c(F)c2)n1,15.64%,-0.78%
O=c1c2sccc2n2c(=O)n(Cc3ccc(F)cc3)nc2n1CCc1ccccc1,10.13%,2.04%
Cc1[nH]c2ccccc2c1C(=O)CSc1nnc2c(=O)n(-c3ccc(F)c(F)c3)ccn12,13.1%,-2.33%
CC(C)(C)Sc1ccc2nn(CC(=O)Nc3ccc(Cl)cc3)c(=O)n2n1,3.13%,0.89%
Cc1ccc(NC(=O)Cn2nc3cc(C)nc(Nc4ccc(F)cc4)n3c2=O)cc1,6.17%,-2.28%
CCc1cccc(NC(=O)Cn2nc3c(SCc4ccc(Cl)cc4)nccn3c2=O)c1,-8.25%,-12.19%
Cc1ccc(Oc2nc3ccccc3n3c(=O)n(CC(=O)Nc4cccc(C(F)(F)F)c4)nc23)cc1,0.5%,-3.3%
CCC(C)NC(=O)Cn1nc2n(Cc3cccs3)c(=O)c3sccc3n2c1=O (stereo not given),3.01%,-5.74%
COc1ccc(N(Cc2cccc(F)c2)S(=O)(=O)c2ccc3nnc(C)n3c2)cc1,-0.61%,-14.24%
CC(C)c1ccc(N(Cc2ccc(Cl)cc2)S(=O)(=O)c2cccn3cnnc23)cc1,8.06%,3.76%
COc1ccc(-c2cc3c4nnc(SCC(=O)NCc5ccccc5)n4ccn3n2)cc1,-8.9%,-21.63%
Cc1nnc2ccc(S(=O)(=O)N(Cc3cccc(F)c3)c3ccc(F)cc3)cn12,-0.57%,-11.39%
COc1cccc(-n2ccn3c(SCc4cccc(C)c4)nnc3c2=O)c1,13.81%,-5.33%
COc1ccc(N(Cc2ccc(F)cc2)S(=O)(=O)c2ccc3nncn3c2)cc1,-7.56%,-2.8%
COc1ccc(CCn2c(=O)c3sccc3n3c(=O)n(CC(=O)c4ccccc4)nc23)cc1OC,14.35%,3.29%
Cc1ccc(NC(=O)Cn2nc3ccc(C(=O)NCc4ccccc4)cn3c2=O)c(Br)c1,-7.88%,-9.76%
O=C(CSc1nnc2c(=O)n(-c3ccccc3)ccn12)NCc1ccc(Cl)cc1,9.66%,-0.23%
COc1cc(OC)c(NC(=O)Cn2nc3c(Oc4cccc(C)c4C)nccn3c2=O)cc1Cl,1.15%,-3.57%
CCCN(C)c1nccn2c(=O)n(CC(=O)Nc3ccc(OC)c(Cl)c3)nc12,16.13%,-1.22%
Cc1oc(-c2ccccc2)nc1CSc1nc2ccccc2n2c(C(C)C)nnc12,-2.26%,-5.26%
O=C(Cn1nc2ccc(-c3ccc(Cl)cc3)nn2c1=O)NC1CCCC1,12.95%,1.75%
COc1cccc(NC(=O)Cn2nc3c4c5c(sc4ncn3c2=O)CCCC5)c1,2.27%,-1.99%
COc1ccc(C(=O)CSc2nnc3c(=O)n(-c4cccc(OC)c4)ccn23)cc1,14.49%,-2.33%
O=C(Cn1nc2c(SC3CCCCC3)nccn2c1=O)Nc1cccc(Cl)c1,-15.22%,-17.9%
